Each structure is given as a SMILES string. Some of the results follow. Calls of active or inactive are those of the source.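 The calls were made as follows, unless noted: active = fluorescence ratio falls more than 5 SD below the full-stimulation control mean, in both duplicate runs; inactive = the rest.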

Assay [1] has as its target Short transient receptor potential channel 4 (Mus musculus) (UniProt Q9QUQ5). Briefly: mouse TRPC4 membrane potential modulation by TRPC6 hits, confirmation, selectivity assay for TRPC6 inhibitor project, cell-based, second specificity screen, HEK293 TRPC4/mu-opioid (AID 2776;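 active = compounds whose fluorescence signal differed from control wells by over 3 SD, either direction, in both duplicate plates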). Conditions: HEK293 TRPC4/MOR, membrane potential dye fluorescence, at 10 µM, channel activated by saturating DAMGO dose; active compounds read high.

The subject of assay [2] is transient receptor potential cation channel C4 (TRPC4), mouse. Briefly: mouse TRPC4 modulation by TRPC6 hits, confirmation, selectivity assay for TRPC6 inhibitor project, cell-based, HEK293 TRPC4/mu-opioid, membrane potential dye (AID 2777;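 active = rise or fall in signal beyond 3 SD of buffer-only wells in both replicate plates, either sign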;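 also: integrated kinetic ratio of fluorescence range over baseline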). Conditions: membrane potential fluorescence, at 10 µM.
Assay [3] in a line: nonspecific membrane potential effects, parental HEK293, confirmation, counter-screen for TRPC6 inhibitor project, cell-based, second counter screen (AID 2779;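 active = membrane potential signal moving either way by over 3 SD of the maximum-effect control, in both duplicate plates, meaning non-specific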). Conditions: parental HEK293 membrane potential dye fluorescence; at 10 µM; maximal acetylcholine challenge after compound addition. For orientation: A counterscreen serves to expose hits that act by an unwanted route or on another target.

A short description of assay [4]: membrane potential modulation in parental HEK293, confirmation, counter-screen for TRPC6 inhibitor project, cell-based (AID 2780;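 active = membrane potential signal shifting up or down by more than 3 SD of buffer-only wells, on both duplicate plates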;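 as to membrane potential signal change: plate controls were buffer EC0 wells for no effect and acetylcholine ECmax wells for full effect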). Conditions: parental HEK293 membrane potential dye fluorescence; at 10 µM.
The target in assay [5] is Short transient receptor potential channel 6 (Mus musculus) (UniProt Q61143). Briefly: mouse TRPC6 channel inhibitors, confirmation, HEK293 cells, membrane potential dye, duplicate (AID 488960).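 As to inhibition: integrated fluorescence ratio of peak minus minimum over baseline after agonist.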 Conditions: ACh-evoked depolarization, at 10 µM; active compounds read high.
Chain of Short transient receptor potential channel 6 (Mus musculus) (Q61143 whole entry, looked up): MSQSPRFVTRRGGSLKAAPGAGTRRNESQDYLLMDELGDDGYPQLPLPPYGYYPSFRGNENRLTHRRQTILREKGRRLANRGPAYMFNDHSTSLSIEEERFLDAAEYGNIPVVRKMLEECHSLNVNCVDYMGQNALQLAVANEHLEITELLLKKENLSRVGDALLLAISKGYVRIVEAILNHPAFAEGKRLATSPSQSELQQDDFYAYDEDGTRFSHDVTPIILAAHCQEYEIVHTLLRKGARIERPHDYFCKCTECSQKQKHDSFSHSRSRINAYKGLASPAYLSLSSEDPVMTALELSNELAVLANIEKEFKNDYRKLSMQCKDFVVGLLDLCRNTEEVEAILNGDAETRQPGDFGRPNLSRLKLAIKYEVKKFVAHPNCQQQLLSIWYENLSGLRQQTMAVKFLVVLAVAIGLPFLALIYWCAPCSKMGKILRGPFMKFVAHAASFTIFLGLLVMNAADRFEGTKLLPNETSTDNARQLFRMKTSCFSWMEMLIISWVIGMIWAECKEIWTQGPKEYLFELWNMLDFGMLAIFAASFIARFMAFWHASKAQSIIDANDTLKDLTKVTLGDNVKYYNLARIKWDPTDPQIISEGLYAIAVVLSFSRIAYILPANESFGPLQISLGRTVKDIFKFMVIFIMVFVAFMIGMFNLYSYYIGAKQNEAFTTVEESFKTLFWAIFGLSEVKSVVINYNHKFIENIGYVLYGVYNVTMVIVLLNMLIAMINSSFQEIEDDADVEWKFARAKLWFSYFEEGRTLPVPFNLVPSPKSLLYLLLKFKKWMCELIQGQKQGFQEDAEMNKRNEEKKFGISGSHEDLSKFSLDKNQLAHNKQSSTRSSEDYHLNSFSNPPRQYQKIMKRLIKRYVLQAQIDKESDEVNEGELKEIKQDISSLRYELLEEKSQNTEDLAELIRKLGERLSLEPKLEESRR
For assay [6], the system named is TRPC4 (transient receptor potential cation channel C4 beta), mouse. Description: positive allosteric modulators of mouse TRPC4, confirmation, cell-based, second round, Fluo-4, HEK293 TRPC4beta/mu-opioid, 1 µM (AID 2554;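 active = primary screen hit whose fluorescence ratio, in both repeats, exceeds the weak agonist control mean by 3 SD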). The following applies: DAMGO EC20, Fluo-4 calcium flux, at 1 µM; active compounds read high. (In general: Calcium flux is commonly read through the fluorescence of an indicator in the cells.)

For assay [7], the system named is TRPC4 beta (transient receptor potential cation channel C4), mouse. Briefly: positive allosteric modulators of mouse TRPC4, confirmation, cell-based, Fluo-4, HEK293 TRPC4beta/mu-opioid (AID 2555;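 active = primary screen hit whose calcium fluorescence ratio, in both repeats, exceeds the weak agonist control mean by 3 SD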). The following applies: DAMGO EC20, Fluo-4 calcium flux, at 10 µM; active compounds read high.
The subject of assay [8] is TRPC4 (mouse), co-expressed with 5HT1a in HEK293. Briefly: calcium flux potentiators in TRPC4/5HT1a cells, confirmation, counter-screen for TRPC4 potentiator project, cell-based, second counter screen, HEK293 TRPC4/5HT1a, Fluo-4 (AID 434979;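 active = signal rise over 3 SD above mean of control wells given weak agonist, in both repeats and first screen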). The following applies: Fluo-4 calcium flux, at 10 µM, serotonin added at its EC20 dose; active compounds read high.
For assay [9], the system named is TRPC4 beta (transient receptor potential cation channel C4), mouse. Briefly: activators of mouse TRPC4 channel, confirmation, cell-based, Fluo4 calcium, HEK293 TRPC4beta/mu-opioid, duplicates, 10 µM (AID 2426;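 active = fluorescence ratio normalized to control raised more than 50% in primary screen plus both repeat runs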;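 also: percent rise of integrated ratio over buffer wells lacking compound which define 0%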). The following applies: Fluo4 calcium fluorescence, at 10 µM; active compounds read high.
The test system of assay [10] is transient receptor potential cation channel C4 beta (TRPC4), mouse. Description: activators of mouse TRPC4 channel, confirmation, cell-based, second round, Fluo4, HEK293 TRPC4beta/mu-opioid, 1 µM (AID 2461;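 active = primary screen active and over 50% activation in each of two duplicate runs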;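 as to activation: 0% = wells without test compound as baseline of integrated fluorescence ratio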). The following applies: Fluo4 calcium fluorescence, at 1 µM; active compounds read high.
The target in assay [11] is Short transient receptor potential channel 4 (Mus musculus) (UniProt Q9QUQ5). Description: inhibitors of mouse TRPC4 channel, confirmation, cell-based, Fluo4, HEK293 TRPC4beta/mu-opioid (AID 2636;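 active = calcium signal cut by more than 3 SD below the full-agonist control yet still positive, in both repeats and the earlier primary screen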). The following applies: DAMGO, Fluo4 calcium flux, at 10 µM; active compounds read high.
Chain of Short transient receptor potential channel 4 (Mus musculus) (Q9QUQ5 whole entry, looked up): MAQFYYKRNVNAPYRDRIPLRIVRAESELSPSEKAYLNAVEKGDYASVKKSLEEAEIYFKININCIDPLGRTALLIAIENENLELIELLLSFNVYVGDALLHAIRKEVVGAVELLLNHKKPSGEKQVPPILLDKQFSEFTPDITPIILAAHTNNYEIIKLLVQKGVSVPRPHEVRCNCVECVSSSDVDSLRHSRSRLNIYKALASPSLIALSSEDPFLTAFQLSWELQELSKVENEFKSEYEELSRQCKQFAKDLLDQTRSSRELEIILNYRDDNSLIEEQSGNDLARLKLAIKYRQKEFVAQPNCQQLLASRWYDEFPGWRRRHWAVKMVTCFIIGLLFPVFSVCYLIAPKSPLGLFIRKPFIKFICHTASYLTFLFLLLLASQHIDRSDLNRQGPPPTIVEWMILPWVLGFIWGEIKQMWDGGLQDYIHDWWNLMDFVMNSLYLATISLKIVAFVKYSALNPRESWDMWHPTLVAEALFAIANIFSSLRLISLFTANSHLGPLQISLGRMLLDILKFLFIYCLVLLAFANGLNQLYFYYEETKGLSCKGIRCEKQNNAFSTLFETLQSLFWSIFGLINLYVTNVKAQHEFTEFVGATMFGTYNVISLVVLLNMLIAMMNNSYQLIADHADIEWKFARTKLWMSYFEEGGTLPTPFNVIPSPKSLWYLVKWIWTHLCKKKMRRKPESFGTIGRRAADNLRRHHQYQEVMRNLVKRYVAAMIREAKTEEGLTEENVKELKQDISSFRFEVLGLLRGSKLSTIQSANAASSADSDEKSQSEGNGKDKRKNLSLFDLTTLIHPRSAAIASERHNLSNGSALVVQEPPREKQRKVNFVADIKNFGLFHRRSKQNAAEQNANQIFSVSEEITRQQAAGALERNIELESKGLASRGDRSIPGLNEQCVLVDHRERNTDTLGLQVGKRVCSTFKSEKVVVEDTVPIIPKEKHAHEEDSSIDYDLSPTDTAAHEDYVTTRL
Assay [12] shares this target. Briefly: inhibitors of mouse TRPC4 channel, confirmation, cell-based, second round, Fluo4, HEK293 TRPC4beta/mu-opioid, 1 µM (AID 2637;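 active = calcium signal ratio cut to more than 3 SD under the fully stimulated control mean yet still positive, in both repeats and the primary screen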). The following applies: Fluo4 calcium flux, DAMGO, at 1 µM; active compounds read high.
Assay [13] deals with Short transient receptor potential channel 6 (Mus musculus) (UniProt Q61143). Briefly: inhibition of mouse TRPC6 channel, confirmation, selectivity assay for TRPC4 inhibitor project, cell-based, HEK293, membrane potential dye, duplicate (AID 434948;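 active = active in primary screen and both duplicates, each dropping signal beyond three positive-control SD with fluorescence still positive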). The following applies: HEK293 TRPC6, membrane potential dye fluorescence, at 10 µM, stimulated with maximal-effect acetylcholine; active compounds read high.

Assay [14] has the same target. Briefly: activation of mouse TRPC6 channel, confirmation, selectivity assay for TRPC4 activator project, cell-based, HEK293, membrane potential dye, duplicate (AID 434950;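 active = membrane potential signal rise above negative control mean plus 3 SD in both duplicates, also active in the earlier TRPC4 screen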;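 as to activation: 0% = buffer only wells and 100% = acetylcholine maximal-effect wells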). The following applies: HEK293 TRPC6, membrane potential fluorescence, at 10 µM; active compounds read high.
Assay [15] has the same target. Description: TRPC6 potentiation by TRPC4 potentiator hits, confirmation, selectivity assay for TRPC4 potentiator project, HEK293 cells, membrane potential dye, duplicate (AID 434952;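 active = compound raising the membrane signal above positive-control mean plus 3 SD in both repeats, and a primary screen hit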). Conditions: HEK293 TRPC6, membrane potential dye fluorescence, at 10 µM, maximal acetylcholine added after compound; active compounds read high.
Assay [16] concerns the target Short transient receptor potential channel 4 (Mus musculus) (UniProt Q9QUQ5). Briefly: calcium flux activators in TRPC4/5HT1a cells, counter-screen for TRPC4 activator project, cell-based, second counter screen, HEK293 TRPC4/5HT1a, Fluo-4 (AID 434977;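 active = calcium signal rise above buffer-control mean plus 5 SD in both duplicates, and also a hit in the primary screen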;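 also: plate controls were assay buffer for no effect and maximal serotonin response for full effect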). Conditions: Fluo-4 calcium flux, at 10 µM; active compounds read high.
The nature of assay [17]: calcium flux inhibitors in TRPC4/5HT1a cells, confirmation, counter-screen for TRPC4 inhibitor project, cell-based, second counter screen, HEK293 TRPC4/5HT1a, Fluo-4 (AID 434978;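 active = primary screen active whose calcium signal fell more than 3 SD beyond the full-serotonin control mean in both duplicate plates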;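 as to outcome: serotonin given first at submaximal then at maximal dose after compound preincubation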). Conditions: Fluo-4 calcium flux, at 10 µM, serotonin added to trigger calcium flux; active compounds read high.
A short description of assay [18]: calcium flux activation in mu-opioid HEK293 cells, confirmation, counter-screen for TRPC4 activator project, cell-based, HEK293 mu-opioid receptor line (AID 449723;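 active = hit in primary screen, with calcium signal over 5 SD above buffer well mean in both duplicates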;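 also: counter screen cells carry the mu-opioid receptor alone and lack TRPC4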). Conditions: Fluo-4 calcium fluorescence, at 10 µM; active compounds read high.
Assay [19] can be described thus: calcium flux enhancement in mu-opioid HEK293 cells, confirmation, counter-screen for TRPC4 allosteric potentiator project, cell-based, HEK293 mu-opioid receptor line (AID 449724;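 active = calcium signal rise more than 3 SD above the low-dose agonist control mean, in both duplicate plates and the primary screen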). Conditions: Fluo-4 calcium flux, at 10 µM, compound added before EC20 DAMGO stimulus; active compounds read high.

As for `CCCCCCCCCCOC(=O)C[N+](C)(C)CC1CCCCC1O` (configuration not stated), the call in assay [1], in [3] and in assay [5] was inactive. Further, the activity change, negative = inhibition in [2] is 7.58% (active). Moreover, the membrane potential signal change in assay [4] was 2.25% (active).

Consider `O=C(CCN1CCN(Cc2ccccc2)CC1)Nc1nccs1`, for which the values for the potentiation in assay [6], in assay [7] and in assay [8] were 19% (active), 11% (active) and 17% (active), respectively.

One may read the inhibition as the change of the read-out against control, counted positive when it falls. Turning to `CCN(CC)CCn1c2ccc(Cl)cc2c2nc(C)sc21`, the figures for the inhibition in assay [1] and in [5] were 57.5% (active) and 49.7% (active), respectively. For the same compound, the compound was classed as inactive in assay [2] and in assay [3]. For the same compound, the membrane potential signal change in assay [4] was -267% (active).

For the compound `CCOC(=O)N1CCC(NC(=O)CN2C(=O)COc3ccc(C(C)(C)C)cc32)CC1`, the outcome in assay [1], in assay [2], in [3], in assay [4] and in assay [5] was inactive.

For the compound `COc1ccc(N/C(C)=C2/C(=O)C(=O)N(CCO)C2c2ccc(Br)cc2)cc1` (configuration not stated), the activation in assay [9] was 289% (active); in assay [14] it was 31.5% (active); in [16], 57.5% (active). The outcome in assay [10], in assay [7], in [11], in assay [12], in [13] and in assay [15] was inactive. For the same compound, the outcome in assay [17], in assay [18] and in assay [19] was inactive. The potentiation in [6] is 141% (active); in [8], 60.7% (active).

Consider `CCN(CC)c1ccc2cc(C(N)=O)/c(=N\NC(=O)c3ccncc3)oc2c1`, for which the inhibition in assay [1] was 70.5% (active). Besides, the activity change, negative = inhibition in [2] is 31.7% (active). Also, the signal change vs control in [3] was -52% (active). The membrane potential signal change in assay [4] is 1.95% (active). Besides, in assay [5], the result was inactive.

On to `CCCCCOc1ccc(CSC2=NCCN2)cc1[N+](=O)[O-]`, for which the inhibition in assay [1] is 59% (active); in assay [5] it was 54.9% (active). Further, the call in assay [2], in assay [3] and in assay [4] was inactive.

`CCOC(=O)N1CCC(O)(c2cc(C)c(C)cc2C)CC1`: the call in assay [1], in assay [2], in assay [3] and in assay [4] was inactive. Further, the inhibition in assay [5] is 55% (active).

For `CCOC(=O)N1CCN(C(=O)c2ccc3c(c2)N(Cc2ccc(C)cc2)CCS3)CC1`, the outcome in assay [1], in assay [4] and in [5] was inactive. Besides, the activity change, negative = inhibition in [2] was 0.69% (active). Further, the signal change vs control in [3] was 307% (active).

Turning to `O=C1c2ccccc2C(=O)c2c1cccc2N1CCN(Cc2ccccc2)CC1`, the outcome in assay [1] and in assay [3] was inactive. The activity change, negative = inhibition in assay [2] is -17% (active). The membrane potential signal change in assay [4] is -264% (active). For the same compound, the inhibition in [5] was 59.7% (active).

Take `COc1ccc(CNC(=O)c2cc3c(=O)n4ccccc4nc3n(CC3CCCO3)c2=N)cc1` (configuration not stated): the compound was classed as inactive in [1] and in [5]. Moreover, the activity change, negative = inhibition in [2] was -15.8% (active). The signal change vs control in assay [3] is 32% (active). In addition, the membrane potential signal change in assay [4] was -176% (active).

Consider `COc1ccccc1C1SCCN1C(=O)c1ccc([N+](=O)[O-])cc1` (configuration not stated), for which the compound was classed as inactive in [1], in assay [2], in assay [3], in [4] and in [5].

For the compound `CCCCNc1nc2ccccc2[nH]1`, the result in assay [13], in assay [14] and in assay [15] was inactive.

With `CN(C)c1ccc(C2N(C)C(=O)c3ccccc3N2C)cc1` (configuration not stated), the call in [1], in [2], in [4] and in [5] was inactive. Besides, the signal change vs control in assay [3] was 262% (active).

Regarding `CC(C)(C)NCc1cc(Br)ccc1OC1CCCC1`, the inhibition was 36% (active) in assay [1] and 123% (active) in [5]. Further, in assay [2], the activity change, negative = inhibition is 74.6% (active). Moreover, the signal change vs control in [3] was 5% (active). The membrane potential signal change in assay [4] is 38.4% (active).

On to `Clc1ccc(-n2nnnc2-c2cnc(-c3ccccn3)nc2-c2cccs2)cc1`, for which the result in assay [5] was inactive.

For `CN(C)CCCOc1cccc(Cl)c1`, the activation in [9] was 71% (active); in [10], 55% (active); in [14], 51% (active); in [16], 17.9% (active). For the same compound, the values for the potentiation in assay [6], in [7] and in assay [8] were 32% (active), 37% (active) and 28.7% (active), respectively. The outcome in assay [11], in [12], in [13], in assay [15], in assay [17] and in [18] was inactive. In addition, the result in assay [19] was inactive.

In the case of `COc1ccccc1OCCNCC(O)COc1cccc2[nH]c3ccccc3c12` (configuration not stated), the inhibition is 28% (active) in assay [1] and 61.1% (active) in assay [5]. Also, the call in [2], in [3] and in assay [4] was inactive.

For `CC1Cc2ccccc2N1C(=O)CSc1nc2c(c(=O)n(C)c(=O)n2C)n1Cc1ccccc1` (configuration not stated), the activation is 320% (active) in assay [9], 37.5% (active) in assay [14] and 85.8% (active) in assay [16]. In addition, the outcome in [10], in assay [7], in [12], in assay [13], in assay [15] and in assay [18] was inactive. Moreover, in assay [19], the result was inactive. Moreover, the results for the potentiation in [6] and in assay [8] were 65% (active) and 18.8% (active), respectively. The inhibition in [11] was 83% (active); in assay [17], 11.2% (active).

As for `O=C(NNS(=O)(=O)c1ccc(Cl)cc1)C1CCN(Cc2ccccc2)CC1`, the compound was called inactive in assay [1] and in assay [2]. Besides, the signal change vs control in [3] was -4% (active). Also, the membrane potential signal change in assay [4] was 0.15% (active). Besides, the inhibition in [5] was 77.8% (active).

`CC(C)c1ccc(OCC(O)Cn2cnc3ccccc32)cc1` (configuration not stated): the call in assay [1], in assay [2], in assay [3], in assay [4] and in assay [5] was inactive.

In the case of `c1ccc(C2c3[nH]c4ccccc4c3CCN2Cc2cccn2-c2cccnc2)nc1` (configuration not stated), the outcome in assay [1], in [3] and in assay [5] was inactive. Further, the activity change, negative = inhibition in assay [2] is -10.1% (active). For the same compound, the membrane potential signal change in assay [4] was -129% (active).

In the case of `Cc1cccc(NC(=S)NCCN(C2CCCCC2)C2CCCC2)c1`, the inhibition in assay [5] is 44.5% (active).

As for `CC(C)C(c1nnnn1CCc1ccccc1)N1CCN(C(=O)c2ccco2)CC1` (configuration not stated), the inhibition in assay [5] is 70% (active).

For `CN1CCN(c2ccc([N+](=O)[O-])c(Sc3nc4ccccc4[nH]3)c2)CC1`, the inhibition in assay [5] was 52.5% (active).

(Values after PubChem BioAssay.)
